Shown are actives, neighbours in structure and some others; about 0.43% of the full set was active somewhere.
GLA spleen mod – qHTS Assay for Inhibitors and Activators of Human alpha-Galactosidase From Spleen Homogenate; Alpha-galactosidase A (Homo sapiens), P06280; human spleen homogenate, 4MU-alpha-Gal fluorescence, 40 min; Potency, µM (doses to about 80 µM), for the others: at the highest dose activity change, negative = inhibition, hits mostly inhibitors; 240,000 compounds, 0.008% hits; AID 2107, 2009;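 note: potency is the fitted concentration of half-maximal effect; 0% = enzyme with vehicle and -100% = no enzyme basal signal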
Target sequence (P06280 32-429 limits assumed): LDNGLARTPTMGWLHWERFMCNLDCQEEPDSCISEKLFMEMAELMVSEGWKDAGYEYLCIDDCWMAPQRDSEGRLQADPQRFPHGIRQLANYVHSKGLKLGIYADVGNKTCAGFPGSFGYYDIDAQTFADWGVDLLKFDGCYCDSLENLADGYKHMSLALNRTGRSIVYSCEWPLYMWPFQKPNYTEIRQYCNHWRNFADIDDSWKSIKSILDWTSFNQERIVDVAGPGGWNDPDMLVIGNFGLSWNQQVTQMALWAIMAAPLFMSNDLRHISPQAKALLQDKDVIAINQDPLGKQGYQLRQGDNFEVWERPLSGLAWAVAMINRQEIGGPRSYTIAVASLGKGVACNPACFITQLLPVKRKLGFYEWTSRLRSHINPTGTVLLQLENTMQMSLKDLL
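Spleen homogenate 1 ug + cpd (titration) + 4-MU-alpha-D-galactopyranoside 1 mM; 37C 40 min; 50 mM citrate/phosphate pH 5.0, 0.01% Tween-20; stop pH 10; fluorescence 365/440; AC50 via Hill.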
aGlu spleen mod – qHTS Assay for Inhibitors and Activators of Human alpha-Glucosidase From Spleen Homogenate. human spleen homogenate, 4-MU-alpha-glucoside fluorescence. Lysosomal alpha-glucosidase (Homo sapiens), P10253. Potency, µM (titrated, usually from 79.9 µM), without a hit: at the top dose activity change, negative = inhibition, actives largely listed as inhibitors. 240,000 compounds, 0.006% hits;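 note: potency is the fitted concentration of half-maximal effect; 0% = enzyme with vehicle and -100% = no enzyme basal signal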
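Enzyme source: human spleen homogenate, 1 ug/well. Buffer 50 mM citric acid/K phosphate pH 5.0, 0.01% Tween-20. 4-MU-alpha-glucoside 1 mM; 37 C x 40 min; NaOH/glycine stop; fluorescence.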
N370S GC mod – qHTS Assay for Inhibitors and Activators of N370S glucocerebrosidase as a Potential Chaperone Treatment of Gaucher Disease; Potency, µM (series often up to 59.4 µM), without a hit: at the top dose activity change, negative = inhibition, most hits filed as inhibitors; Lysosomal acid glucosylceramidase (Homo sapiens), P04062; 330,000 compounds, 0.092% hits; N370S GC spleen homogenate, 4MU-glucoside fluorescence;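 note: potency is the fitted concentration of half-maximal effect; 0% = full enzyme activity and -100% = no enzyme basal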
GAA inhib – qHTS Assay for Inhibitors of Human alpha-Glucosidase as a Potential Chaperone Treatment of Pompe Disease; purified human GAA, 4-MU-alpha-glucoside fluorescence; 200,000 compounds, 0.005% hits; Potency, µM (titrated, usually from 76.9 µM), for the others: top-dose activity change, negative = inhibition, hits mostly inhibitors; Lysosomal alpha-glucosidase (Homo sapiens), P10253;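 note: potency is the fitted concentration of half-maximal effect; plate controls were uninhibited enzyme wells for no effect and no-enzyme background for full effect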
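qHTS format, compound range up to 77 uM. Human lysosomal enzyme at 4 nM, 400 uM 4-MU glucoside substrate, pH 5.0, 20 min room temperature; fluorescence after alkaline stop gives activity normalized to controls.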
GAA glycogen – qHTS Assay for Inhibitors and Activators of Human alpha-Glucosidase Cleavage of Glycogen. Lysosomal alpha-glucosidase (Homo sapiens), P10253. recombinant GAA, glycogen substrate, Amplex Red glucose oxidase fluorescence. Potency, µM (highest dose often 76.4 µM), without a hit: at the top dose activity change, negative = inhibition, hits mostly inhibitors. 300,000 compounds, 0.38% hits;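 note: potency is the fitted concentration of half-maximal effect; 0% = full enzyme reaction and -100% = no-enzyme basal signal; the screen sought inhibitors and activators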
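Natural-substrate format: glycogen cleavage by 4 nM human enzyme, glucose read by Amplex Red coupling (Ex 573, Em 610 nm). Normalized to enzyme and no-enzyme controls.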
GLA inh pH 4.5 – qHTS Assay for Inhibitors of Human alpha-Galactosidase at pH 4.5 | Alpha-galactosidase A (Homo sapiens), P06280 | purified enzyme, 4-MU-alpha-Gal fluorescence, pH 4.5 | activity change, negative = inhibition, % at 105 µM | 230,000 tested, under 10 active;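 note: 0% = full activity with enzyme and -100% = basal without enzyme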
An asterisk follows results filed as active; ? = inconclusive; . = no result shown; ! = a repeat was not active; [ ] = another dose, or the depositor's remark. Calls come from the whole dose curve; as a rule, active = well fitted curve in the direction sought with a large enough effect; inconclusive = small, poorly fitted or top-dose-only effect, or another doubt; inactive = no such curve, though single readings can be large; an effect the other way counts as inactive or inconclusive.

SMILES | GLA spleen mod | aGlu spleen mod | N370S GC mod | GAA inhib | GAA glycogen | GLA inh pH 4.5
O=C(CSc1ncc(C(F)(F)F)cc1Cl)N1CCN(S(=O)(=O)c2ccccc2)CC1 | 4.8% | -29.9% | . | 35.5µM* | ? | -8.4
N#Cc1cc(-c2ccccc2)oc1/N=C/c1ccccc1O | 1.5% | -6.5% | 4.4% | -6.3% | ? | 3.3
N#Cc1ccc(N2CCN(S(=O)(=O)c3ccc4c(c3)CC(=O)N4)CC2)cc1 | . | . | . | . | 6.54µM* | .
CC#CCN1c2ccccc2[C@]23C[C@@H](C(=O)OC)N(S(=O)(=O)c4ccc([N+](=O)[O-])cc4)C2=NC(C(=O)OC)=C(C(=O)OC)[C@H]13 | 7.8%[17.5 µM] | 1.7%[17.4 µM] | 3.3%[12.8 µM] | . | . | 3.6
Cc1cc(C)c2c(=O)n(-c3ccccc3)[nH]c2n1 | -5.5% | -5.5% | -15.7% | -3.0% | -24.8% | 8.4
CCOC(=O)C1CCN(S(=O)(=O)c2ccc3c(c2)NC(=O)C(C)S3)CC1 (centres undefined) | . | . | -1.1% | . | 0.4%[76.3 µM] | .
COc1ccccc1CNc1ncncc1-c1ccccc1C(F)(F)F | 6.0% | 0.9% | -1.1% | . | . | .
COc1ccc2c(c1OC)C(=O)OC2CC(=O)c1ccc(O)c(O)c1 (centres undefined) | 2.3% | -5.5% | -14.7% | -5.4% | 14µM* | -11.2
Oc1ccc(/C=N/N2CCN(C3c4ccccc4-c4ccccc43)CC2)cc1O | 0.2% | -0.4% | -12.3% | . | 10µM* | -7.8
CC(=O)N(c1ccc(Cl)cc1)c1cn(C(C)=O)c2ccccc12 | -0.4% | 8.8% | 17.8µM* | 1.6% | -6.7% | -8.1
CCNC(=S)N/N=C(\C)c1ccc2ccccc2c1OC(F)F | 1.5% | 4.4% | -12.9% | 3.2% | 50.1µM* | -1.9
Cc1ccccc1OC1=NS(=O)(=O)c2ccccc21 | -12.7% | -3.0% | 0.4% | ? | -6.5% | 1.1
CCOC(=O)c1[nH]c2ccc(OC)cc2c1NS(=O)(=O)c1ccc(OC)cc1OC | -6.4% | -10.8% | 9.1% | -0.9% | 12.6µM* | 2.3
CC(=O)Nc1ccc(N2CCN(C(=O)c3cccs3)CC2)cc1 | 11.7% | 5.4% | 4.2% | -1.2% | 3.9% | -1.1
CCOC(=O)Cc1csc(NC(=O)Nc2ccc(OC(F)(F)F)cc2)n1 | 4.4% | -8.7% | 7.9% | 0.5%[15.4 µM] | -0.5% | 5.2
CCn1ccnc1CN(C)Cc1cn(-c2cc(C)ccc2C)nc1-c1ccccc1 | -2.8% | -3.3% | 14.1µM* | . | 5.9% | -8.2
NC(=Nc1ccccc1)NC(=O)c1nc(Cl)c(N)nc1N | 0.3% | -2.3% | 1.5% | . | . | -2.4
Cc1ccc(-n2cc(CN(C)Cc3nccn3C)c(-c3ccc(F)cc3)n2)cc1 | -12.1% | 1.7% | ? | ? | -18.1% | -8.6
Oc1ccc(N2CCN(C(c3ccncc3)c3nnnn3C3CCCC3)CC2)cc1 (centres undefined) | -6.0% | -11.2% | -8.9% | -7.6% | 12.5µM* | -0.3
CCOC(=O)OCC1C=C[C@H](c2cc(-c3ccccc3)ccc2O)C(c2ccc(C(C)=O)cc2)O1 (some centres undefined) | 4.2%[17.5 µM] | -3.6%[17.4 µM] | 8.4%[12.8 µM] | . | . | .
Cc1ccc(C(=O)Nc2ccc(Cl)cc2C)c(Cl)c1 | -0.6% | 4.6% | -9.4% | -2.4% | 20.0% | 0.1
COC(=O)CSc1cc([N+](=O)[O-])ccc1NC(=O)OC | 35.5µM* | -24.3% | -2.9% | ? | 5.4% | 4.8
CCCCOC(=O)c1cc(Cl)c(O)c(OC)c1 | -2.8% | -10.0% | 4.1% | -0.1% | -3.5% | -8.8
Nc1n[nH]c(N)c1N=Nc1ccc2c(c1)OCO2 | -3.4% | -1.9% | -11.6% | -7.9% | 12.6µM* | -3.0
Cc1ccc(Sc2cncc3sc(C(N)=O)cc23)cc1 | -8.6% | -0.4% | -0.6% | . | . | .
SMILES | GLA spleen mod | aGlu spleen mod | N370S GC mod | GAA inhib | GAA glycogen | GLA inh pH 4.5
Cc1ccc(NC(=O)c2[nH]cnc2C(=O)NN)cc1 | -1.8% | -5.3% | -2.7% | ? | 20µM* | 5.4
O=S(=O)(NC1c2cccc3cccc(c23)C1N1CCNCC1)c1ccc(Cl)cc1 (centres undefined) | -12.2% | -7.5% | 7.08µM* | 7.7% | 7.0% | 5.6
CC[C@]1(c2ccccc2)NC(=O)NC1=O | -11.0% | 1.2% | -6.4% | . | . | .
CCCCC/C=C\CC(O)/C=C/c1cccc(CC(O)CCCCO)n1 (centres undefined) | -7.2% | -7.0% | -4.8% | . | . | 1.9
C[C@H](NC(=O)CNC(=O)[C@@H](NC(=O)[C@H](Cc1ccccc1)NC(=O)CNC(=O)CNC(=O)[C@@H](N)Cc1ccccc1)[C@@H](C)O)C(=O)N[C@@H](CCCN=C(N)N)C(=O)N[C@@H](CCCCN)C(=O)N[C@@H](CO)C(=O)N[C@@H](C)C(=O)N[C@@H](CCCN=C(N)N)C(=O)N[C@@H](CCCCN)C(N)=O | -0.2% | -1.8% | -1.4% | . | . | .
COc1ccc(NC(=S)NNc2ccc([N+](=O)[O-])cc2S(=O)(=O)Nc2ccc(C)cc2C)cc1 | 1.1% | -2.4% | 22.4µM* | ? | ? | -11.9
Cc1ccc(C)c(Cn2c(=O)n(CCCC(=O)NCCc3ccc(Cl)cc3)c(=O)c3ccccc32)c1 | . | . | . | . | 13.2%[76.3 µM] | .
O=[N+]([O-])c1ccc(N2CCN(S(=O)(=O)c3ccccc3)CC2)cc1 | . | . | -5.6% | . | 0.4%[76.3 µM] | .
COc1cc(C2C(C#N)=C(N)Oc3n[nH]c(-c4cccs4)c32)cc(OC)c1O (centres undefined) | 7.8% | 7.7% | -1.6% | . | 17.8µM* | -0.6
NC(=NCc1ccccc1)NC(=O)c1nc(Cl)c(N)nc1N | ? | 8.91µM*! | ? | . | . | 9.6
CC(=O)c1ccc(NC(=O)C2Cc3ccccc3CN2C(=O)c2ccccc2)cc1 (centres undefined) | 4.8% | 0.7% | 7.5% | 3.2% | -3.8% | -11.7
Cc1c(N=Cc2nc3ccccc3n2C)c(=O)n(-c2ccccc2)n1C | 4.5% | -0.7% | 3.1% | 2.5% | 11.2µM* | -0.9
CC(=O)c1ccc(N2CCN(c3ccc(C(N)=O)cc3[N+](=O)[O-])CC2)cc1 | 13.0% | 3.6% | -16.1% | 5.6% | -3.3% | -2.2
NC(=S)N/N=C/c1c(O)ccc2ccccc12 | ? | 17.7% | -4.3% | . | ? | -16.8
COc1cc(/C=C(\C#N)C(=O)N2CCCCC2)ccc1O | . | . | ? | . | -2.1%[76.3 µM] | .
CC1CCC2C(=O)OC(CN3C(=O)c4ccccc4C3=O)CN2C1c1ccc(Br)cc1 (centres undefined) | 14.5%[17.5 µM] | 3.6%[17.4 µM] | 18.9%[12.8 µM] | . | . | .
N#Cc1c(/N=C/C=C/c2ccccc2)sc2c1CCCC2 | -3.2% | -19.8% | -0.1% | 1.7% | 12.5µM* | ?
Cc1cccc(C)c1N1C(=O)CC(N(O)c2ccccc2)C1=O (centres undefined) | 0.2% | -7.3% | 12.2% | -5.9% | 31.6µM* | -17.8
